Inconclusive results are not listed. Values without a mark were called inactive. Active and inactive are the calls of the source. Calls follow the shape of the full dose curve.
Assay: qHTS assay to identify small molecule agonists of the hypoxia (HIF-1) signaling pathway - cell viability counter screen (AID 1224844); also: nearly all actives have a fitted effect of over 50% in size
Conditions: HRE-bla ME-180 viability, CellTiter-Glo luminescence, 17 h; series mostly up to 76.8 µM; activity change, negative = cytotoxicity: at the top concentration
Source text: National Center for Advancing Translational Sciences [NCATS]
NIH Chemical Genomics Center [NCGC]
U.S. Environmental Protection Agency [EPA]
National Institutes of Environmental Health Sciences [NIEHS]
National Toxicology Program [NTP]
U.S. Food and Drug Administration [FDA]
Hypoxia-inducible factor-1 (HIF-1) is the major hypoxia-regulated transcription factor that controls cellular responses to low oxygen concentration. HIF-1 is composed of two subunits: hypoxia responsive HIF-1-alpha and constitutively expressed HIF-1-beta, which is also known as aryl hydrocarbon receptor nuclear translocator. During hypoxic conditions, HIF-1-alpha heterodimerizes with HIF-1-beta and translocates into the nucleus where the HIF-1 complex binds to the hypoxia-response element (HRE) and activates expression of target genes such as VEGF (vascular endothelial growth factor). The HIF-1 pathway is essential to normal growth and development, and is involved in the pathophysiology of cancer, inflammation, and ischemia.
Using a beta-lactamase reporter-gene under control of the hypoxia response element, a cell-based assay [CellSensor(TM) HRE-bla ME-180 from Life Technologies, Carlsbad, CA] was used to measure hypoxia-induced signaling. Tox21 10K library compounds were measured for their ability to induce the reporter gene activity. The cytotoxicity of the Tox21 compound library against HRE-bla ME-180 cell line was tested in parallel by measuring cell viability using CellTiter-Glo assay (Promega, Madison, WI) in the same assay wells.
Tox21 Assay Protocol Summary:
HRE-bla ME-180 cells were dispensed at 2,000 cells per well in 6 uL of assay medium containing 0.5% dialyzed FBS into black wall/clear-bottom 1536-well plates using a Multidrop Combi (Thermo Scientific, Waltham, MA) dispenser. After the assay plates were incubated at 37C and 5% CO2 for 5 hrs, 23 nL of compounds dissolved in DMSO, positive controls or DMSO only was transferred to each well of the assay plate using a Pintool station (Kalypsys, San Diego, CA). The assay plates were incubated at 37C and 5% CO2 for 17 hrs. One uL of LiveBLAzerTM B/G FRET substrate (CCF4-AM) (Life Technologies) was added to each well using a Flying Reagent Dispenser (FRD, Aurora Discovery, San Diego, CA). After 2 hr incubation at room temperature, fluorescence intensity (405 nm excitation, 460 nm and 530 nm emissions) was measured using an Envision plate reader (PerkinElmer, Shelton, CT). For cytotoxicity, 4 ul/well of CellTiter-Glo reagent was added into the assay plates using an FRD. After 30 min incubation at room temperature, the luminescence intensity was measured using a ViewLux plate reader (PerkinElmer).
% is scaled to controls: 0 for no effect and ±100 for the full control effect; potency is read from the fitted curve at half-maximal effect.

Row | SMILES | activity change, negative = cytotoxicity | Potency
1 | ClC1=C(Cl)[C@]2(Cl)[C@@H]3[C@@H](Cl)[C@H]4O[C@H]4[C@@H]3C1(Cl)C2(Cl)Cl | -15.6% | –
2 | O=S(=O)(C(Cl)(Cl)Cl)C(Cl)(Cl)Cl | – | 12.3 µM (active)
3 | Cc1ccc(N(SC(F)(Cl)Cl)S(=O)(=O)N(C)C)cc1 | – | 17.4 µM (active)
4 | C[C@]12CC[C@@H](O)C[C@@H]1CC[C@@H]1[C@@H]2CC[C@]2(C)C(=O)CC[C@@H]12 | – | 21.9 µM (active)
5 | CC(c1ccccc1)(c1ccc(O)cc1)c1ccc(O)cc1 | – | 54.9 µM (active)
6 | ClC(Cl)=C(c1ccc(Cl)cc1)c1ccccc1Cl | 0.229% | –
7 | CCN(CC)C(=O)Cl | 1.39% | –
8 | CC1COC(Cn2cncn2)(c2ccc(Oc3ccc(Cl)cc3)cc2Cl)O1 (stereo not drawn) | -12.2% | –
9 | COc1ccc(C(c2ccc(OC)cc2)C(Cl)(Cl)Cl)cc1 | 0.711% | –
10 | N#Cc1cc([N+](=O)[O-])ccc1N | -9.63% | –
11 | Cc1nnc2n1-c1sc(CCc3ccc(CC(C)C)cc3)cc1C(c1ccccc1Cl)=NC2C (stereo not drawn) | – | 19 µM (active)
12 | Oc1c(I)cc(I)cc1I | – | 38.9 µM (active)
13 | Cc1cc(C(C)(C)c2ccc(O)c(C)c2)ccc1O | -12% | –
14 | Cc1cc(C)c(C(=O)P(=O)(c2ccccc2)c2ccccc2)c(C)c1 | – | 43.6 µM (active)
15 | Cc1ccc2nc3sc(=O)sc3nc2c1 | – | 7.37 µM (active)
16 | CCOC(=O)C(O)(c1ccc(Cl)cc1)c1ccc(Cl)cc1 | – | inactive
17 | O=[N+]([O-])c1c(Cl)c(Cl)cc(Cl)c1Cl | 0.175% | –
18 | OC(Cc1ccccc1Cl)(Cn1[nH]cnc1=S)C1(Cl)CC1 (stereo not drawn) | 12% | –
